Some test systems named below: SK-MEL-2 melanoma; EKVX NSCLC; SN12C renal; UO-31 renal; TK-10 renal; ACHN renal; CAKI-1 renal; A498 renal; CCRF-CEM leukemia; MOLT-4 leukemia; SR leukemia; RPMI-8226 leukemia; OVCAR-8 ovarian; OVCAR-5 ovarian; OVCAR-4 ovarian; SK-OV-3 ovarian; IGROV1 ovarian; OVCAR-3 ovarian; HS 578T breast; NCI/ADR-RES ovarian.
Holding throughout (assay): NCI-60 one-dose screen, 48 h (100 = growth as untreated, 0 = no growth, -100 = all killed)
What all share (settings): 10 µM unless noted

The values below come from PubChem BioAssay (NCI).

SMILES strings stand for the structures. This is part of a sample that, as a whole, favours compounds with a hit. Of some 83,000 tested, about 20% had one in any assay.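 Percent growth is the endpoint: 0 to 100 indicates growth inhibition (40 means 60% inhibition), 0 means no net growth, and negative values indicate cell death.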 A number with no mark means an inactive call. Active and inactive are the calls of the source. Rule for the calls: active = growth percent below 10; inactive = the rest.

On to `CO[C@H](C(=O)[C@@H](O)[C@@H](C)O)[C@@H]1Cc2cc3cc(O[C@H]4C[C@@H](O[C@H]5C[C@@H](O)[C@H](O)C(C)O5)[C@H](O)C(C)(O)O4)cc(O)c3c(O)c2C(=O)[C@H]1O[C@H]1C[C@@H](O[C@H]2C[C@@H](O[C@H]3C[C@@H](OC)[C@H](O)C(C)O3)[C@@H](O)C(C)O2)[C@H](O)C(C)O1` (stereo not given in full), for which the growth in the assay on SK-MEL-2 melanoma is -54.9% (active); with EKVX NSCLC, 34.7%; in the assay with SN12C renal, 20.5%; in the assay with UO-31 renal it was 41.7%; in the assay with TK-10 renal it was 37%; in the assay on ACHN renal, 25.9%. The growth was 68.9% in the assay on CAKI-1 renal; -30.9% (active) in the assay with A498 renal; 54.5% in the assay on CCRF-CEM leukemia; 37.9% with MOLT-4 leukemia; 24% in the assay on SR leukemia; 26.7% with RPMI-8226 leukemia. The growth is 24.3% in the assay with OVCAR-8 ovarian; 21% in the assay with OVCAR-5 ovarian; 42.2% in the assay with OVCAR-4 ovarian; 17.3% in the assay with SK-OV-3 ovarian; 32.6% in the assay on IGROV1 ovarian; 21.7% in the assay with OVCAR-3 ovarian. Moreover, the growth with HS 578T breast was 26.4%; in the assay with NCI/ADR-RES ovarian, 102%.
Take `N#Cc1cncc(-c2ccc3ncnc(Nc4cccc(Cl)c4)c3c2)c1`: the growth is 90.5% in the assay with SK-MEL-2 melanoma; 40.7% in the assay with EKVX NSCLC; 82.9% with SN12C renal; 71% with UO-31 renal; 43.9% in the assay on TK-10 renal; 58.6% in the assay with ACHN renal. In addition, the growth in the assay with CAKI-1 renal is 66.1%; in the assay on A498 renal it was 33.4%; in the assay with CCRF-CEM leukemia, 101%; with MOLT-4 leukemia it was 87.5%; in the assay with SR leukemia, 74.3%; in the assay on RPMI-8226 leukemia, 80.3%. Also, the growth was 49.1% in the assay with OVCAR-8 ovarian; 85% with OVCAR-5 ovarian; 41.5% in the assay on OVCAR-4 ovarian; 53.4% in the assay on SK-OV-3 ovarian; 45.1% in the assay on IGROV1 ovarian; 58% in the assay on OVCAR-3 ovarian. For the same molecule, the growth in the assay on HS 578T breast was 61.2%; with NCI/ADR-RES ovarian it was 72.8%.
In the case of `CC1(C)CC[C@]2(CO)CC[C@]3(C)[C@H](CC[C@@H]4[C@@]5(C)CCCNC(C)(C)[C@@H]5CC[C@]43C)[C@H]2[C@H]1O`, the growth in the assay on SK-MEL-2 melanoma was 102%; with EKVX NSCLC, 95.2%; in the assay with SN12C renal, 86.2%; in the assay on UO-31 renal, 72.6%; in the assay with TK-10 renal, 86.5%; with ACHN renal it was 101%. For the same molecule, the growth in the assay on CAKI-1 renal was 95.3%; in the assay with A498 renal it was 93.4%; in the assay with CCRF-CEM leukemia, 61.2%; in the assay with MOLT-4 leukemia, 54.1%; in the assay on SR leukemia it was 10.5%; in the assay with RPMI-8226 leukemia, 31.4%. The growth in the assay on OVCAR-8 ovarian is 95%; in the assay with OVCAR-5 ovarian it was 92.8%; in the assay on OVCAR-4 ovarian it was 89.7%; in the assay on SK-OV-3 ovarian it was 92.5%; in the assay with IGROV1 ovarian, 82.3%; in the assay with OVCAR-3 ovarian, 94.3%. In addition, the values for the growth with HS 578T breast and in the assay on NCI/ADR-RES ovarian were 83.5% and 93.1%, respectively.
For `C=C1C(=O)O[C@H]2[C@H]1CC/C(COC(=O)CSCSCC(=O)OC/C1=C/CC[C@@]3(C)O[C@H]3[C@H]3OC(=O)C(=C)[C@@H]3CC1)=C\CC[C@@]1(C)O[C@@H]21`, the growth in the assay on SK-MEL-2 melanoma was 59%; in the assay on EKVX NSCLC, 15.9%; in the assay on SN12C renal, 5.07% (active); with UO-31 renal, -0.857% (active); with TK-10 renal it was 15.3%; in the assay on ACHN renal, 7.98% (active). The growth in the assay with CAKI-1 renal is 15.9%; in the assay on A498 renal it was 83.6%; in the assay with CCRF-CEM leukemia it was -35% (active); with MOLT-4 leukemia it was -15.3% (active); in the assay with SR leukemia it was -16.4% (active); in the assay on RPMI-8226 leukemia, -31.2% (active). Further, the growth in the assay with OVCAR-8 ovarian was 5.96% (active); with OVCAR-5 ovarian it was 30.1%; with OVCAR-4 ovarian it was 50.5%; in the assay on SK-OV-3 ovarian, 104%; in the assay on IGROV1 ovarian it was 0.96% (active); with OVCAR-3 ovarian it was -21.4% (active). In addition, the growth with HS 578T breast is 23.1%; in the assay with NCI/ADR-RES ovarian, 62.4%.
Turning to `COc1ccc(-c2nc(-c3cn(C)c4ncccc34)cs2)cc1`, the growth was 1.08% [100 µM] (active) with SK-MEL-2 melanoma; -26.4% [100 µM] (active) in the assay with EKVX NSCLC; 14.1% [100 µM] in the assay on SN12C renal; 14.4% [100 µM] in the assay with UO-31 renal; -21.3% [100 µM] (active) in the assay on TK-10 renal; 8.63% [100 µM] (active) in the assay with ACHN renal. The growth with CAKI-1 renal was 0.0611% [100 µM] (active); in the assay with A498 renal it was 24.1% [100 µM]; in the assay on CCRF-CEM leukemia, 2.08% [100 µM] (active); with MOLT-4 leukemia, 2.81% [100 µM] (active); in the assay on SR leukemia, 12.2% [100 µM]; in the assay on RPMI-8226 leukemia, -28.1% [100 µM] (active). For the same molecule, the growth in the assay with OVCAR-8 ovarian was 11.5% [100 µM]; in the assay on OVCAR-5 ovarian, 28% [100 µM]; in the assay on OVCAR-4 ovarian it was 1.57% [100 µM] (active); with SK-OV-3 ovarian, -3.58% [100 µM] (active); in the assay on IGROV1 ovarian it was 17.9% [100 µM]; with OVCAR-3 ovarian, 17.9% [100 µM]. In addition, the growth in the assay on HS 578T breast is 38.8% [100 µM]; in the assay on NCI/ADR-RES ovarian, 3.69% [100 µM] (active).
Consider `O=C(Nc1ccccc1[N+](=O)[O-])c1ccc(Cl)c(Cl)c1`, for which the growth is 95.6% in the assay on SK-MEL-2 melanoma; 85.3% in the assay with EKVX NSCLC; 94.7% in the assay with SN12C renal; 71.1% in the assay with UO-31 renal; 124% with TK-10 renal; 94.7% in the assay on ACHN renal. The growth in the assay on CAKI-1 renal was 92.8%; with A498 renal it was 58.7%; with CCRF-CEM leukemia, 106%; in the assay on MOLT-4 leukemia it was 96.7%; in the assay with SR leukemia, 92.3%; in the assay on RPMI-8226 leukemia it was 90.1%. Besides, the growth in the assay on OVCAR-8 ovarian is 95.5%; in the assay on OVCAR-5 ovarian it was 111%; with OVCAR-4 ovarian it was 81.4%; in the assay with SK-OV-3 ovarian, 94.9%; in the assay with IGROV1 ovarian, 87.2%; in the assay with OVCAR-3 ovarian, 97%. In addition, the growth is 87.8% in the assay with HS 578T breast and 87.2% with NCI/ADR-RES ovarian.
On to `CN(CCCNC(=O)Cc1ccc2ccc3cccc4ccc1c2c34)CCCNc1cc(-c2ccc3ccccc3c2)nc2ccccc12`, for which the growth in the assay on SK-MEL-2 melanoma was -59.5% (active); with EKVX NSCLC it was -44.6% (active); in the assay on SN12C renal, -66.2% (active); in the assay on UO-31 renal, -47.4% (active); with TK-10 renal it was -58.2% (active); in the assay with ACHN renal, -66.4% (active). In addition, the growth is -36.9% (active) in the assay on CAKI-1 renal; -62% (active) in the assay with A498 renal; -74.5% (active) with CCRF-CEM leukemia; -82.9% (active) with MOLT-4 leukemia; -70.8% (active) in the assay with SR leukemia; -47% (active) in the assay with RPMI-8226 leukemia. Moreover, the growth with OVCAR-8 ovarian is -25.3% (active); with OVCAR-5 ovarian, -88.2% (active); with OVCAR-4 ovarian it was -83% (active); in the assay with SK-OV-3 ovarian it was -85.6% (active); with IGROV1 ovarian, -19.4% (active); in the assay on OVCAR-3 ovarian it was -81.5% (active). Also, the growth was -32% (active) with HS 578T breast and -77.7% (active) in the assay on NCI/ADR-RES ovarian.
